KB-3-1 cytotox = KB-3-1 parental cell cytotoxicity; 1.4% of 400,000 active; Potency, µM (doses to about 46.1 µM), most hits filed as cytotoxic; AID 1347075; KB-3-1 viability, CellTiter-Glo ATP luminescence, 72 h; further: on the % scale 0 is the no-effect control and ±100 the full control effect; nearly all actives have a fitted effect of over 60% in size
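Luminescent ATP read-out (CellTiter-Glo) measures survival of drug-naive KB-3-1 cells after 72 h compound exposure at 37 °C. Titration series was screened from lowest to highest concentration, with DMSO vehicle plates as background controls.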
KB-V1 cytotox = kills drug-selected multidrug resistant KB-V1 cells; Potency, µM (titrated, usually from 46.1 µM), most hits filed as cytotoxic; KB-V1 MDR cells viability, CellTiter-Glo, 72 h; 3.4% of 400,000 active; further: on the % scale 0 is the no-effect control and ±100 the full control effect; nearly all actives have a fitted effect of over 60% in size
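qHTS viability screen in drug-selected KB-V1 MDR cells: 72 h compound treatment at 37 degrees C, ATP luminescence end point.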
MCF10A rereplic = induces DNA re-replication in MCF 10a normal breast cells. AID 624296. MCF 10A DNA re-replication, Hoechst nuclear intensity, 48 h. Potency, µM (doses to about 46.1 µM), without a hit: at the highest dose activity, positive = re-replication, most hits filed as activators. 2.9% of 350,000 active; further: % of control where 0% means no effect; nearly all actives have a fitted effect of over 50% in size
SW480 rerep = induces DNA re-replication in SW480 colon adenocarcinoma cells | SW480 DNA re-replication, Hoechst DNA content imaging, 48 h | Potency, µM (highest dose often 46.1 µM), for the others: at the top dose re-replication activation, most hits filed as activators | 1.8% of 340,000 active; further: % of control where 0% means no effect; nearly all actives have a fitted effect of over 55% in size
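First, 250 cells per well were seeded. Next, compound or vehicle (23 nL) was pinned in, plates sat 48 hr at 37 C. Finally Hoechst was added for 40 min before fluorescence scanning.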
HT1080-NT tox = kills 2HG-producing HT-1080-NT fibrosarcoma cells | HT-1080-NT fibrosarcoma viability, CellTiter-Glo ATP luminescence, 48 h | Potency, µM (titrated, usually from 46.1 µM), without a hit: at the top dose activity, negative = less viability, usual class: cytotoxic | 1.6% of 360,000 active | AID 686970;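 further: NT is the 2HG producing partner of a matched IDH1 knockdown line; 0% = DMSO-treated cells and -100% = media-only wells without cells; nearly all actives have a fitted effect of over 55% in size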
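Fibrosarcoma NT cells, 750 per well in 5% FBS RPMI, were exposed to compound for 48 hours. Viability: CellTiter-Glo luminescence.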
HT1080 IDH1KD tx = HT-1080 IDH1 knockdown cell toxicity (counter line) | AID 686971 | HT-1080 IDH1 knockdown viability, ATP luminescence, 48 h | Potency, µM (series often up to 46.1 µM), for inactives: at the highest dose activity, negative = toxicity, actives largely listed as cytotoxic | 2% of 360,000 active;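 further: 0% = DMSO wells and -100% = cell-free medium wells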
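Using the IDH1-knockdown HT-1080 line run in the same batch and compound series as the NT line, viability after 48 h at 37 °C was determined by CellTiter-Glo luminescence and expressed as % activity.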
Starred values were filed as active, the others as inactive; i = inactive; ? = inconclusive; / = no result given; ! = not active in a repeat; [ ] = another dose, or the depositor's remark. Rows were chosen to be rich in hits. Some 8% of all compounds tested hit in one or more screens of this group. The call rests on the fitted dose curve; in most records, active means well fitted curve in the direction sought with a large enough effect; inconclusive means small, poorly fitted or top-dose-only effect, or another doubt; inactive means no such curve, though single readings can be large; an effect the other way counts as inactive or inconclusive. Potency means the concentration at half of the fitted maximal effect.

SMILES	KB-3-1 cytotox	KB-V1 cytotox	MCF10A rereplic	SW480 rerep	HT1080-NT tox	HT1080 IDH1KD tx
Cc1cc(N2CCCC2)nc2ccc(NC(=S)NCCCN3CCC(C)CC3)cc12	i	?	18.4µM*	?	23.1µM*	23.1µM*
N=C1C(c2nc(-c3ccc(Cl)cc3)cs2)=C(O)CN1CCCN1CCOCC1	i	i	-2.5%	?	23.1µM*	?
C=CCn1c(CCNC(=O)c2cccs2)nnc1SCC(=O)c1cccc([N+](=O)[O-])c1	i	i	?	?	-19.0%	?
COc1cc(CNC2CCCC2)cc(Cl)c1OCc1ccccc1F	i	23.1µM*	2.2%	-5.6%	?	12.6µM*
CC(=O)c1nn(-c2cccc(Br)c2)cc1C(=O)c1ccccc1	i	i	?	-7.3%	?	?
CCOc1ccccc1-n1nnnc1SCC(=O)Nc1cc(C)on1	i	i	-2.8%	0.5%	0.4%[9.24 µM]	3.1%
CCOc1ccccc1-n1c(SCC(=O)Nc2ccc(CC)cc2)nc2n[nH]c(C)c2c1=N	18.4µM*	?	8.2µM*	-2.0%	-9.3%	?
CCOC(=O)N1CCN(C(=O)c2ccc(N(Cc3ccccc3)S(C)(=O)=O)cc2)CC1	i	16.4µM*	-0.1%	-2.2%	-1.6%	4.3%
O=[N+]([O-])c1cc(C(F)(F)F)cc([N+](=O)[O-])c1NCCN1CCNCC1	i	i	-2.1%	3.0%	-1.6%	-5.8%
CC(C)C[C@@H](CN1CCC[C@@H]1CN1C(=S)NC[C@@H]1Cc1ccccc1)N1C[C@H](Cc2ccc(O)cc2)N(CC2CCCCC2)C1=S	i	i	/	/	1.2%	1.5%
CCn1c2ccccc2nc2cc3c(cc21)c(Cl)c(=O)c1ccccc13	?	i	/	/	?	20.6µM*
CC(C)C[C@@H](CN1CCCC1CN1C(=S)NC[C@@H]1Cc1ccc(O)cc1)N1C[C@H](Cc2ccc(O)cc2)N(CC2CCCCCC2)C1=S (some centres undefined)	?	?	?	4.1%	23.1µM*	?
Oc1cccc(NC(=S)N=Nc2c(O)[nH]c3ccc(Br)cc23)c1	?	i	-21.2%	-9.1%	?	20.6µM*
CCOCCCNC(=O)C1CCC(CNS(=O)(=O)c2cccc3nsnc23)CC1 (centres undefined)	i	20.6µM*	-1.2%	-7.6%	-2.2%	-10.4%
O=C(O)CCn1cc(/C=C2/NC(=S)N(c3ccccc3)C2=O)c(-c2ccccc2)n1	i	i	12.4%	-17.6%	5.5%	24.9%
O=[N+]([O-])c1ccc(S(=O)(=O)CC2CSc3nc4ccccc4n32)cc1 (centres undefined)	1.84µM*	2.59µM*	12.3%	?	0.4%	-9.5%
COc1ccccc1N1CCN(c2ccc3ccccc3n2)CC1	i	?	17.4%	-21.6%	-15.1%	-12.9%
c1ccc(CC2CCN(c3ncnc4sccc34)CC2)cc1	i	i	20.2%	?	11.6µM*	?
N#Cc1ccccc1NC(=O)c1ccc2c(Cl)c3c(nc2c1)CCCC3	i	8.2µM*	1.3%	-1.4%	7.1%	14.7%
C/C(=N\NC(=O)COc1ccccc1-c1ccccc1)c1cccnc1	i	?	12.6%	0.2%	-13.4%	-11.4%
CC(=O)Nc1ccc2c(c1)CCCN2C(=O)c1ccccc1	i	i	0.5%	-2.3%	1.0%	-0.9%
CCn1c(C)cc(C(=O)COC(=O)c2ccccc2[N+](=O)[O-])c1C	i	25.9µM*	-6.7%	-4.4%	-1.6%	2.8%
CC(=NCc1cccc(Cl)c1)c1nc(-c2ccco2)oc1O	5.8µM*	i	?	-8.8%	0.6%	-4.9%
Cc1nn(C)c(C)c1N1C(=O)c2cccc3c(Br)ccc(c23)C1=O	?	i	26.9%	?	23.1µM*	?
Cc1oc(C(C)(C)C)cc1C(=O)Nc1ccc2c(c1)OCCO2	i	20.6µM*	6.1%	-14.1%	-9.4%	-17.0%
SMILES	KB-3-1 cytotox	KB-V1 cytotox	MCF10A rereplic	SW480 rerep	HT1080-NT tox	HT1080 IDH1KD tx
O=C1c2cccc(OCc3ccc(F)cc3)c2CCN1Cc1ccccc1	16.4µM*	?	?	-1.7%	-22.2%	-18.2%
Cc1cccc(-c2nc(CN3CCCC(C(=O)NC4CCCC4)C3)c(C)o2)c1 (centres undefined)	i	9.2µM*	?	?	?	?
Cc1ccc(/C(C#N)=C\c2ccc(N3CCOCC3)o2)cc1	i	i	-4.4%	-0.7%	4.47µM*	2µM*
O=C(CCN1C(=O)C2C3CCC(C3)C2C1=O)Nc1ccccc1Cl (centres undefined)	/	/	22.7%	0.3%	2.0%	-1.2%
O=c1c2cc(Br)ccc2nc(-c2cccc(C(F)(F)F)c2)n1O	2.91µM*	2.31µM*	?	10.6%	?	?
CNc1nc(Oc2ccccc2C(=O)OC)nc(SC)n1	i	?	7.2%	-0.8%	-3.3%	9.4%
c1ccc(-c2nnc(-c3ccco3)n2-c2ccccc2)cc1	i	18.4µM*	?	1.1%	14.4%	0.6%
CC(=O)c1cccc(NC(=O)COC(=O)c2ccc(S(C)(=O)=O)c([N+](=O)[O-])c2)c1	i	i	2.59µM*	?	?	?
COc1ccc(-c2csc(NC3OC(=O)c4c3ccc(OC)c4OC)n2)cc1OC (centres undefined)	i	i	?	17.5%	2.06µM*	2.59µM*
CC(C)C[C@@H](CN1CCCC1CN1C(=S)NC[C@@H]1Cc1ccc(O)cc1)N1C[C@H](Cc2ccccc2)N(CC2CCCCCC2)C1=S (some centres undefined)	i	?	20.8%	-6.4%	-4.7%	-13.2%
CCC(C(=O)NC1CCCC1)N(C(=O)Cn1nnc(-c2ccc(C)o2)n1)c1ccccc1OC (centres undefined)	i	i	-3.5%	-2.7%	0.5%	-0.5%
O=C1SCC(c2ccc(Cl)cc2Cl)=NN1Cc1nnc(-c2ccccc2)o1	i	?	?	-75.8%	0.3%	6.6%
O=C(Nc1ccc2c(c1)OCO2)c1ccc(Cl)nc1	i	i	-11.5%	-3.0%	-13.1%	-14.1%
CC(C)=CCC/C(C)=C/C=C/C(C)=C/C=C/C(C)=C/C=C/C=C(C)/C=C/C=C(C)/C=C/C=C(\C)CCC=C(C)C	/	/	?	18.8µM*	/	/
Fc1cccc(Cl)c1CN1CCN(c2nc3ccccc3s2)CC1	i	i	16.4µM*	11.5%	-16.3%	-8.1%
CC(NC(=O)c1ccccc1F)c1nnc(SCC(=O)NC2CCCCC2)n1C (centres undefined)	i	i	-15.2%	-24.5%	19.0%	12.7%
CCOc1cccc(NC(=O)C2CC(=O)N(CC)C(=Nc3ccc(F)cc3)S2)c1 (centres undefined)	i	?	/	/	/	/

Bioassay records: PubChem BioAssay, National Center for Advancing Translational Sciences (NCATS)
